This is part of a sample that, as a whole, favours compounds with a hit. Of some 79,000 tested, about 15% had one in any assay. A number with no mark means an inactive call. Activity calls are given as the source filed them. Rule as the data show it: active = growth inhibition above about 70%; inactive = the rest.
Legend:
[1] = NCI Yeast Anticancer Drug Screen. Data for the rad50 strain (AID 155);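 also: 0% = growth of vehicle-only cultures of the same strain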; conditions: S. cerevisiae rad50 strain growth inhibition, stronger effect = higher value
How it was run: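 Genetically altered yeast (DNA repair pathway); compound treatment; growth inhibition vs vehicle ctrl.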

[2] = NCI Yeast Anticancer Drug Screen. Data for the mec2-1 strain (AID 157); conditions: S. cerevisiae mec2-1 strain, stronger effect = higher value
How it was run: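 Each compound was tested on mec2-1 yeast, a strain altered in DNA damage repair or cell cycle control. Growth inhibition is reported relative to vehicle.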

[3] = NCI Yeast Anticancer Drug Screen. Data for the sgs1 mgt1 strain (AID 161);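 also: 0% = growth of cultures given vehicle only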; conditions: S. cerevisiae sgs1 mgt1 strain, stronger effect = higher value
How it was run: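 Test agents were incubated with a DNA-repair-mutant yeast strain. Growth was then read and compared against vehicle-treated controls.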

[4] = NCI Yeast Anticancer Drug Screen. Data for the cln2 rad14 strain (AID 165);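 also: 0% = growth equal to vehicle treated cultures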; conditions: S. cerevisiae cln2 rad14 strain, stronger effect = higher value
How it was run: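 Test compounds were added to cln2 rad14 yeast cultures; inhibition of growth was then determined by comparison with vehicle treatment.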

[5] = NCI Yeast Anticancer Drug Screen. Data for the bub3 strain (AID 167); conditions: S. cerevisiae bub3 mutant strain, stronger effect = higher value
How it was run: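 Yeast carrying a defined mutation is treated with each compound, and growth is compared with that of vehicle-exposed cells to give inhibition.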

[6] = NCI Yeast Anticancer Drug Screen. Data for the mlh1 rad18 strain (AID 175); conditions: S. cerevisiae mlh1 rad18 strain growth inhibition, stronger effect = higher value
How it was run: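 Inhibition values reflect reduced growth of mutant yeast versus vehicle-treated controls following compound exposure; the mutations affect DNA damage repair.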

[7] = at 5.0 µM (retest, dose inferred, filed as 0.5)
[8] = at 50.0 µM (retest, dose inferred, filed as 5.0)

| SMILES | growth inhibition [1, 7] | growth inhibition [1, 8] | growth inhibition ([1]; at 50.0 µM) | growth inhibition [2, 7] | growth inhibition [2, 8] | growth inhibition ([2]; at 50.0 µM) | growth inhibition [3, 7] | growth inhibition [3, 8] | growth inhibition ([3]; at 50.0 µM) | growth inhibition [4, 7] | growth inhibition [4, 8] | growth inhibition ([4]; at 50.0 µM) | growth inhibition [5, 7] | growth inhibition [5, 8] | growth inhibition ([5]; at 50.0 µM) | growth inhibition [6, 7] | growth inhibition [6, 8] | growth inhibition ([6]; at 50.0 µM) |
| --- | --- | --- | --- | --- | --- | --- | --- | --- | --- | --- | --- | --- | --- | --- | --- | --- | --- | --- |
| c1ccc([P+](C[P+](c2ccccc2)(c2ccccc2)c2ccccc2)(c2ccccc2)c2ccccc2)cc1 | 98% (active) | 99% (active) | 47.4% | 98% (active) | 100% (active) | 99.5% (active) | 98% (active) | 99% (active) | 58.4% | 97% (active) | 99% (active) | 99.4% (active) | 98% (active) | 99% (active) | 99.7% (active) | 98% (active) | 99% (active) | 99.5% (active) |
| CCCCCCCCCCCCNCC(=O)O | -2% | 80% (active) | 92.9% (active) | 1% | 60% | 87.6% (active) | 3% | 23% | 74.5% (active) | 1% | 53% | -6.3% | 7% | 67% | 92.2% (active) | 3% | 55% | 92% (active) |
| CN(CCC(=O)/C(=C\c1ccc(Cl)cc1)c1ccccc1)Cc1ccccc1 | 98% (active) | 98% (active) | 62.9% | 100% (active) | 99% (active) | 99% (active) | 99% (active) | 99% (active) | 98.2% (active) | 98% (active) | 98% (active) | 98.5% (active) | 97% (active) | 99% (active) | 97.6% (active) | 99% (active) | 99% (active) | 98.5% (active) |
| Cc1ccc(N=Nc2ncccc2O)cc1C | -157% | 95% (active) | 98.8% (active) | -49% | 95% (active) | 98.2% (active) | -67% | 95% (active) | 98.4% (active) | -64% | 93% (active) | 87.4% (active) | -85% | 96% (active) | 97.7% (active) | -121% | 95% (active) | 98.2% (active) |
| COC(=O)NNc1c([N+](=O)[O-])cnn(-c2ccccc2)c1=O | 18% | 56% | 14.9% | -5% | 10% | 0.55% | -1% | -14% | 14% | 9% | 32% | 30% | 11% | 26% | 0.9% | -11% | -12% | -8.15% |
| CC1(C)CCN(CCOC(=O)C(c2ccccc2)C2C=CCCC2)C1 (configuration not stated) | -3% | 46% | 64.2% | 25% | 50% | 56.6% | 29% | 69% | 77% (active) | 3% | 32% | 73.7% (active) | 4% | 26% | 69.8% | 38% | 65% | 70% |
| O=[N+]([O-])c1ccc(N/N=C/CCCCCCCCCCBr)c([N+](=O)[O-])c1 | -4% | -3% | 24.8% | -2% | 1% | 10.4% | -5% | 0% | 2.4% | -4% | -6% | 9.15% | -5% | 1% | 50.3% | -1% | -2% | 21.4% |
| NC(=S)C(=S)N=Cc1c(N)[nH]n(-c2ccccc2)c1=O | -13% | -1% | 57.8% | -10% | 15% | 48.8% | 9% | 3% | 53.8% | 32% | 26% | 61.6% | 19% | 37% | -10.6% | -4% | 15% | 44.6% |
| COc1ccc2ccccc2c1Cc1c(OC)ccc2ccccc12 | -2% | 98% (active) | -11.7% | -2% | 98% (active) | 8.65% | -2% | 98% (active) | -2.7% | -15% | 98% (active) | 7.65% | -5% | 98% (active) | -6.35% | 0% | 98% (active) | 9.35% |
| CCCCC(CCCC)=NNC(=S)SC | 4% | 85% (active) | 83.9% (active) | 5% | 62% | 45.1% | 3% | 79% (active) | 66% | -3% | 17% | -27.6% | 2% | 80% (active) | 74.1% (active) | -3% | 87% (active) | 56.9% |
| CC1=Cc2cc3[n-]c(cc4nc(cc5[n-]c(cc1n2)cc5C)C(C)=C4CCC(=O)O)c(CCC(=O)O)c3C.[Pd+2] | 0% | 72% (active) | 15.1% | 2% | 55% | 26% | 0% | 80% (active) | 12.2% | -11% | 61% | 62.8% | -3% | 69% | 7.7% | -1% | 73% (active) | 10.6% |
| Cc1cc2c(C(C)C)c(O)c(O)c(C=Nc3ccc(C(=O)O)cc3)c2c(O)c1-c1c(C)cc2c(C(C)C)c(O)c(O)c(C=Nc3ccc(C(=O)O)cc3)c2c1O | 14% | 97% (active) | 91.8% (active) | 27% | 98% (active) | 91.2% (active) | 34% | 97% (active) | 61.4% | -3% | 95% (active) | 73.3% (active) | 4% | 98% (active) | 58.5% | 40% | 98% (active) | 86.3% (active) |
| CC(=O)OC(CCl)C(C)[N+](=O)[O-] (configuration not stated) | 7% | 91% (active) | 90.8% (active) | 5% | 96% (active) | 98.5% (active) | 7% | 75% (active) | 46.6% | 6% | 83% (active) | 36.9% | 6% | 99% (active) | 97.7% (active) | 5% | 86% (active) | 43.4% |
| Cc1ccccc1NC(=O)C(=O)C(C#N)c1c(Cl)cccc1Cl (configuration not stated) | -13% | 15% | -15.6% | 6% | 11% | 17.1% | -2% | 2% | 25.6% | 0% | 10% | -12.1% | -3% | 25% | 14.7% | 2% | 3% | 25.9% |
| CC(C)C1=CC[C@H]2C(=C1)CC[C@@H]1[C@]2(C)CCC[C@@]1(C)C(=O)O | -2% | 90% (active) | 79.3% (active) | 15% | 91% (active) | 84.5% (active) | 9% | 91% (active) | 74.8% (active) | -9% | 92% (active) | 87% (active) | -6% | 89% (active) | 78.2% (active) | 7% | 90% (active) | 77.1% (active) |
| CCN(CC)CC(O)c1ccc2cc(Cl)c3ccccc3c2c1 (configuration not stated) | 15% | 99% (active) | 99.5% (active) | 4% | 99% (active) | 99.5% (active) | 25% | 99% (active) | 99.6% (active) | 8% | 99% (active) | 99.3% (active) | 16% | 98% (active) | 99.5% (active) | 29% | 99% (active) | 99.6% (active) |
| O=CC(O)C(O)C(O)C(O)C(=O)NCCCCCCCCCCCCNC(=O)C(O)C(O)C(O)C(O)C=O (configuration not stated) | 19% | 22% | 16.4% | 20% | 27% | 12.2% | -20% | -28% | 21.9% | -2% | 18% | 25.2% | -4% | 10% | -6.7% | 20% | 23% | -20.6% |
| CCn1c2ccc(N)cc2c2c(N)c(-n3cccc3)ccc21 | 1% | 61% | 94.5% (active) | 3% | 54% | 64.2% | -7% | 71% (active) | 97.5% (active) | -6% | 50% | 61.9% | -2% | 86% (active) | 87.5% (active) | 4% | 57% | 91.5% (active) |
| O=C1c2ccccc2-c2nc3ncccc3cc21 | 27% | 93% (active) | 95.7% (active) | 6% | 83% (active) | 56.1% | 4% | 78% (active) | 42.2% | 6% | 63% | 57.9% | 4% | 57% | 79.4% (active) | -5% | 88% (active) | 71.4% (active) |

Source: PubChem BioAssay (NCI)
